{"source": "PubChem BioAssay (NCATS)", "key": {"[1]": {"test_system": "HIV-1 nucleocapsid protein NCp7 (binding to TG oligonucleotide)", "experiment": "HIV Nucleocapsid (AID 346; call rule not given here;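 note: potency is the fitted concentration of half-maximal effect; potency is for inhibitors that block NC binding and lower polarization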)", "details": "HIV-1 NC / fluorescein-TGTGTGTG probe, fluorescence polarization", "in_short": "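Fluorescence polarization readout: labelled TG4xF oligo (10 nM) with 100 nM nucleocapsid protein, high-salt (250mM NaCl) Hepes pH 7.5 buffer containing zinc and fresh reducing agents. Compounds added by pin tool; incubation 1 hr, room temperature.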"}, "[2]": {"target": "Lysosomal acid glucosylceramidase (Homo sapiens) (UniProt P04062)", "sequence (P04062 whole entry, looked up)": "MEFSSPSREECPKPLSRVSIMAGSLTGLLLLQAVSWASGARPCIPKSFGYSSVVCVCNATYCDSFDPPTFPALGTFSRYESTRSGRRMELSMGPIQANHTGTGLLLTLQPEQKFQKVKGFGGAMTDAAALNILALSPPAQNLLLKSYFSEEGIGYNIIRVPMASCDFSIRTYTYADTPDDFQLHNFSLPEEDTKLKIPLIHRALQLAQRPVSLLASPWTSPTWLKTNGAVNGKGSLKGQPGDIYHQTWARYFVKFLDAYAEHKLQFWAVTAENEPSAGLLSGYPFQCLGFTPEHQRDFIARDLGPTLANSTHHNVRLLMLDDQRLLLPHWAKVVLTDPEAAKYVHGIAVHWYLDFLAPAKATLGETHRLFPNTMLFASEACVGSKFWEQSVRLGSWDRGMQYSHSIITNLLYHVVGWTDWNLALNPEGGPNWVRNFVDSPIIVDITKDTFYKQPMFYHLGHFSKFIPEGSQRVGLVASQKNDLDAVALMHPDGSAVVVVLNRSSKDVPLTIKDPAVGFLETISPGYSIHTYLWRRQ", "experiment": "Glucocerebrosidase-p2 (AID 348; in the data active = potency below about 10 µM; note: potency is the fitted concentration of half-maximal effect)", "details": "purified GBA, blue fluorogenic substrate, 40 min", "in_short": "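Compounds titrated from 0.6 nM upwards against 0.2 nM enzyme in pH 5.9 citric acid/KH2PO4, taurocholate, tween-20; blue fluorogenic substrate 80 uM, 40 min room temperature, stopped and read Ex 365/Em 440 for AC50.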"}, "[3]": {"experiment": "AP1 Signaling Pathway (AID 357; active = well fitted curve in either direction with a large enough effect, not every such curve was filed as active)", "in_short": "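A ratiometric CCF4 readout (405 nm excitation; 460 and 530 nm emission) quantified AP-1-driven beta-lactamase in ME-180 cells after 5 h with compound and EC50 EGF; AC50 values were derived for activators and inhibitors.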"}, "[4]": {"target": "Cytochrome P450 1A2 (Homo sapiens) (UniProt P05177)", "sequence (P05177 whole entry, looked up)": "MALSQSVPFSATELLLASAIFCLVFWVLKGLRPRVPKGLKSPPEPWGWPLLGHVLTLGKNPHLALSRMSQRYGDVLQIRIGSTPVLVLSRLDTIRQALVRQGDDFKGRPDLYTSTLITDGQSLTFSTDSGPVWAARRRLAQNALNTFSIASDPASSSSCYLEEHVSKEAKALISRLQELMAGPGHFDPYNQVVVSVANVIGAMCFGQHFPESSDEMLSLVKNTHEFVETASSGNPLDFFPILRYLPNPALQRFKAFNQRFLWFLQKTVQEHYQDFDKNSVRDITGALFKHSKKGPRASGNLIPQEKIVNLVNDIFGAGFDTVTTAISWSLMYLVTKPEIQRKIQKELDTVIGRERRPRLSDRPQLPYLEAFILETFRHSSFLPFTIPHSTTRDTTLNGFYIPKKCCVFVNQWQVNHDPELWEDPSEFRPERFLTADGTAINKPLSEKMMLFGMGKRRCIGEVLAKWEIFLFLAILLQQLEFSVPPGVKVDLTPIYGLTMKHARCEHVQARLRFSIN", "experiment": "p450-cyp1a2 (AID 410; calls by dose curve; note: potency is the fitted concentration of half-maximal effect)", "in_short": "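Luminescent readout of luciferin formed from Luciferin-ME by human CYP1A2; data normalized against complete inhibition by 57 uM furafylline. Enzyme 20nM, substrate 100uM at Km, 100mM KPO4 buffer, 60 min reaction at room temperature.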"}, "[5]": {"experiment": "NFAT Signaling Pathway (AID 444; active = well fitted curve in either direction with a large enough effect, not every such curve was filed as active)", "details": "Jurkat NFAT-bla M1, carbachol, beta-lactamase ratio, 5 h; at 7.69 µM (top of the series)", "in_short": "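Jurkat cells with NFAT-driven β-lactamase reporter and co-expressed M1 receptor, stimulated with carbachol (final 1 uM, ~EC50), compound titration, 5 h at 37 °C. CCF4 loaded 1 h at RT; 460/530 nm ratio gave %activity and AC50.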"}, "[6]": {"experiment": "Stat Signaling Pathway (AID 446; active = well fitted curve in either direction with a large enough effect, not every such curve was filed as active)", "in_short": "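Reporter line: ME-180 cervical carcinoma, SIE-beta-lactamase. Treatment: compound with 40 pM IL-6, 5 hrs, 37 C, in low-serum OPTI-MEM with 10 mM HEPES pH 7.3. Detection: 460/530 nm fluorescence.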"}, "[7]": {"target": "Glucocorticoid receptor (Homo sapiens) (UniProt P04150)", "sequence (P04150 whole entry, looked up, the tested form may be a part)": "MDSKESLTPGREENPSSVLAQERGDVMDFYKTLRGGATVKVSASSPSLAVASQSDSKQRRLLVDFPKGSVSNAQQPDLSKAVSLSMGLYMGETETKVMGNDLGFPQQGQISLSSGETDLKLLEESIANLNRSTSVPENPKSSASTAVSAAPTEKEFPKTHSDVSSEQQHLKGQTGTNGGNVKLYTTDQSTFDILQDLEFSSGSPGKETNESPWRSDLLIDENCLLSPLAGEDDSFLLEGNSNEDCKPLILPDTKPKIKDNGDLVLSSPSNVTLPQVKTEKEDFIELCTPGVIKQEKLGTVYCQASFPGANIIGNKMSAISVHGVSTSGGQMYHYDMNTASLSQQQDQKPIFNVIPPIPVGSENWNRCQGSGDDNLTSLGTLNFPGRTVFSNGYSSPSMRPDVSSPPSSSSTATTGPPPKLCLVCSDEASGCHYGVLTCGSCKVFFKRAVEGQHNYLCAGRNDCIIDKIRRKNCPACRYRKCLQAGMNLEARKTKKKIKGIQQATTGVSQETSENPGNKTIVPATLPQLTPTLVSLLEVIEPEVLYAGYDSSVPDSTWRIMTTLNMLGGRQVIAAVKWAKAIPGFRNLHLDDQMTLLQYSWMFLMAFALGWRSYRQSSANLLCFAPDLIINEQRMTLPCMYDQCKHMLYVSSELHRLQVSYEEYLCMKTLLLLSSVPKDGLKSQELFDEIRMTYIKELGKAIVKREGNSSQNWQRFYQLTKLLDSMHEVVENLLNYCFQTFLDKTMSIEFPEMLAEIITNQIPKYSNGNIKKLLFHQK", "experiment": "GR-EFC Redistribution (AID 451; calls by dose curve; note: potency is the fitted concentration of half-maximal effect)", "details": "CHO-K1 GR-EFC translocation, beta-gal luminescence, 2 h", "in_short": "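CHO-K1 cells expressing nuclear EA and GR-ED fragments of b-gal; compounds titrated up to 46 uM final, 2 h at 37 C. GR nuclear translocation read as complemented b-gal luminescence after 1 h RT detection.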"}, "[8]": {"target": "Mitogen-activated protein kinase 10 (Mus musculus) (UniProt Q61831)", "experiment": "JNK3 AlphaScreen Assay (AID 530; active = well fitted curve in either direction with a large enough effect, not every such curve was filed as active;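 note: signal reports phosphorylation of biotinylated GST-cJun 1-79 at Ser73 with 10 µM ATP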)", "in_short": "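Pre-activated (IL-1β/TNFα) JNK3 in HepG2 lysates phosphorylates biotin-GST-cJun(1-79), 10 uM ATP; anti-phospho-cJun(Ser73) AlphaScreen read at room temperature, pH 7.6 Tris buffer. Compounds pre-incubated 15 min as titrations.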"}, "[9]": {"target": "3',5'-cyclic-AMP phosphodiesterase 4B (Homo sapiens) (UniProt Q07343)", "sequence (Q07343 whole entry, looked up)": "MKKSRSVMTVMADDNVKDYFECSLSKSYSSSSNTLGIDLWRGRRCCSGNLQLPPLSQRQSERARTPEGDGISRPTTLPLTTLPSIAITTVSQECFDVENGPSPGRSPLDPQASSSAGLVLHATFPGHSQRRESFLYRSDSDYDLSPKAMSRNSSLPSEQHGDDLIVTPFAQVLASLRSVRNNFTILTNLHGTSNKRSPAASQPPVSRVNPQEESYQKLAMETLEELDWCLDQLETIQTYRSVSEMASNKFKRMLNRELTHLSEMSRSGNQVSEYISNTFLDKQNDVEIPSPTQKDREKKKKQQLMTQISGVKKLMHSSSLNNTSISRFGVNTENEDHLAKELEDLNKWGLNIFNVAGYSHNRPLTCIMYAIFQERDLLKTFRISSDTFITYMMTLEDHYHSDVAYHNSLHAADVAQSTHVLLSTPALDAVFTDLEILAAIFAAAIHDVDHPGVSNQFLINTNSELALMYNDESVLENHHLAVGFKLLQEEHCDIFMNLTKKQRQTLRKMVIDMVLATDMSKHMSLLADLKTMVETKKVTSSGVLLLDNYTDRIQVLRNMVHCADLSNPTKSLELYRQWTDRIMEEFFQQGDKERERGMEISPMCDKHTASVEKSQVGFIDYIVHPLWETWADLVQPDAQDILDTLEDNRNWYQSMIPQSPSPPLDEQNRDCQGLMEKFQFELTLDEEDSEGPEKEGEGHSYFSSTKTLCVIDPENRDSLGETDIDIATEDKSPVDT", "experiment": "qHTS Assay for Inhibitors of PDE-IV (AID 607; active = well fitted activation curve with a large enough effect in the main read-out, with a control signal flat, not every such curve was filed as active)", "in_short": "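Cell-based read-out of cAMP via a modified cyclic nucleotide-gated channel and membrane potential dye (535/590 nm) in HEK293 cells expressing PDE4 endogenously. Compounds tested up to 22.9 uM final; 100 uM RO 20-1724 reference.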"}, "[10]": {"target": "Cytochrome P450 2C9 (Homo sapiens) (UniProt P11712)", "sequence (P11712 whole entry, looked up)": "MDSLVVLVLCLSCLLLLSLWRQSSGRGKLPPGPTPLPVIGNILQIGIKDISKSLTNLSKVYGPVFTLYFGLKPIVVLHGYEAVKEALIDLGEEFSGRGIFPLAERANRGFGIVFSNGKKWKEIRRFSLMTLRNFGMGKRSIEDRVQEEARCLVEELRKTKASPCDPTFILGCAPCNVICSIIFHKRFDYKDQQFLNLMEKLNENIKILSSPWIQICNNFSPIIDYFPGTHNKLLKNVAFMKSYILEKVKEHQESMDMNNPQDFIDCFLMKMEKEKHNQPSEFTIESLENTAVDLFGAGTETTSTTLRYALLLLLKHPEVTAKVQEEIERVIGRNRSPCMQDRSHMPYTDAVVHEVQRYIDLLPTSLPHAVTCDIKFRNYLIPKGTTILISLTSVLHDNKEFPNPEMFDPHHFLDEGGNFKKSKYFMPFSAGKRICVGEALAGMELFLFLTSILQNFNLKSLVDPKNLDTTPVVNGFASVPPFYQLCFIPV", "experiment": "qHTS Assay for Inhibitors and Substrates of Cytochrome P450 2C9 (AID 883); note: nearly all actives have a fitted effect of over 60% in size; note: potency is the fitted concentration of half-maximal effect", "in_short": "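Human CYP2C9 (10nM) with Luciferin-H at 100uM (its KM) in 25mM KPO4; compound preincubated 10 min at 37C, then NADPH regeneration for 60 min at 37C. Luciferin read by luminescence after detection reagent; normalized to 57uM sulphaphenazole as full inhibition.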"}, "[11]": {"target": "Cytochrome P450 3A4 (Homo sapiens) (UniProt P08684)", "sequence (P08684 whole entry, looked up)": "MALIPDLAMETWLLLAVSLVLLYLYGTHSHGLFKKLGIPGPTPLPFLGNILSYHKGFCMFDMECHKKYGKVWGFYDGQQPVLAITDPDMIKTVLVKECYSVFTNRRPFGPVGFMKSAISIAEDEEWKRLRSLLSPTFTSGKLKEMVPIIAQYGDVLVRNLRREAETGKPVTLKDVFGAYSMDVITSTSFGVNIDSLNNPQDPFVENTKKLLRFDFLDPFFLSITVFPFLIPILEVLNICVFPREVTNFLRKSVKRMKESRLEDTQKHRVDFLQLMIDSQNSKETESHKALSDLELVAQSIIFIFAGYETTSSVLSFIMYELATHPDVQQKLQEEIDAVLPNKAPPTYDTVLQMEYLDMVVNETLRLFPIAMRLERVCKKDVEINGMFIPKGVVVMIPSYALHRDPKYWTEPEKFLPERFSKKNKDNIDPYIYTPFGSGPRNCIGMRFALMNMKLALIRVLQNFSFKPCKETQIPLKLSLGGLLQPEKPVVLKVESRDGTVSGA", "experiment": "qHTS Assay for Activators of Cytochrome P450 3A4 (AID 885); note: nearly all actives have a fitted effect of over 65% in size", "in_short": "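Signal was normalized against complete inhibition by 57 uM ketoconazole. The reaction used 20nM CYP3A4 with 25uM Luciferin-PPXE, 10-min compound preincubation and a 60-min NADPH-supported step at RT.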"}, "[12]": {"target": "Cytochrome P450 2D6 (Homo sapiens) (UniProt P10635)", "experiment": "qHTS Assay for Inhibitors and Substrates of Cytochrome P450 2D6 (AID 891);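 note: luciferin methyl ether substrate demethylated by CYP2D6 with NADPH regeneration; nearly all actives have a fitted effect of over 60% in size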", "in_short": "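Human CYP2D6 (5 nM) with 30 uM Luciferin-ME EGE (at Km) in 100 mM KPO4, compound preincubated 10 min, then NADPH regeneration system for 60 min at room temperature. Luciferin read by luminescence; normalized to 1.43 uM quinidine.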"}, "[13]": {"target": "Cytochrome P450 2C19 (Homo sapiens) (UniProt P33261)", "sequence (P33261 whole entry, looked up)": "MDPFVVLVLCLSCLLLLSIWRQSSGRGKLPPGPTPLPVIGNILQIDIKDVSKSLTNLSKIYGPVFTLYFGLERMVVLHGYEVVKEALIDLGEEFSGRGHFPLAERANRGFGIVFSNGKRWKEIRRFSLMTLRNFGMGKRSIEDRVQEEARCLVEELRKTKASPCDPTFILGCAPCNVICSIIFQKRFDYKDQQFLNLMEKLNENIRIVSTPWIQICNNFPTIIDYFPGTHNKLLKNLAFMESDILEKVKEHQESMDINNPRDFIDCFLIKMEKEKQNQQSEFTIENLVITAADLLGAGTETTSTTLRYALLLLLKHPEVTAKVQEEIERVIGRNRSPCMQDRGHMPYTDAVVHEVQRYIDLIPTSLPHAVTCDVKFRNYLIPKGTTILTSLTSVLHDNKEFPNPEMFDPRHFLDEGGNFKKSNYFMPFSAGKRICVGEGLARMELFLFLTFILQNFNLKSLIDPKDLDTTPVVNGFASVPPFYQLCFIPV", "experiment": "qHTS Assay for Inhibitors and Substrates of Cytochrome P450 2C19 (AID 899); note: nearly all actives have a fitted effect of over 60% in size", "in_short": "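5 nM human CYP2C19 with 10uM Luciferin-H EGE (at KM) in 50mM KPO4, compound preincubated 10 min at 37C, then NADPH regeneration for 60 min at 37C. Luciferin read by luminescence after detection reagent; normalized to 57uM ketoconazole as full inhibition.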"}, "[14]": {"experiment": "Primary qHTS for small molecule stabilizers of the endoplasmic reticulum resident proteome: Secreted ER Calcium Modulated Protein (SERCaMP) assay (AID 1508630)", "in_short": "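GLuc-SERCaMP-expressing SH-SY5Y cells, pretreated 16 h with compound, are challenged with thapsigargin to empty ER calcium stores; after 4 h, coelenterazine is added directly to the medium and luminescence is imaged.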"}, "[15]": {"experiment": "qHTS Assay for Lipid Storage Modulators (AID 1519; calls by dose curve)", "details": "Drosophila S3 cells, BODIPY lipid droplet/cell ratio, laser cytometry, cells loaded with oleic acid", "in_short": "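Cells seeded at 5,000 per well were treated with compounds over a concentration series and loaded with oleic acid (400 uM, as added). Lipid droplet fluorescence (488 nm excitation, 500-530 nm channel) was read by laser-scanning cytometry and normalized to 20 uM Triacsin C.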"}, "[16]": {"target": "Glucocorticoid receptor (Homo sapiens) (UniProt P04150)", "experiment": "GR-GFP Redistribution (AID 450;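 active = compounds whose dose series gives a full or clear partial fitted curve of increased nuclear translocation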; note: potency is the fitted concentration of half-maximal effect)", "details": "U2OS GR-GFP nuclear translocation, laser cytometry, 2 h"}, "[17]": {"target": "Ubiquitin carboxyl-terminal hydrolase 1 (Homo sapiens) (UniProt O94782)", "sequence (O94782 whole entry, looked up)": "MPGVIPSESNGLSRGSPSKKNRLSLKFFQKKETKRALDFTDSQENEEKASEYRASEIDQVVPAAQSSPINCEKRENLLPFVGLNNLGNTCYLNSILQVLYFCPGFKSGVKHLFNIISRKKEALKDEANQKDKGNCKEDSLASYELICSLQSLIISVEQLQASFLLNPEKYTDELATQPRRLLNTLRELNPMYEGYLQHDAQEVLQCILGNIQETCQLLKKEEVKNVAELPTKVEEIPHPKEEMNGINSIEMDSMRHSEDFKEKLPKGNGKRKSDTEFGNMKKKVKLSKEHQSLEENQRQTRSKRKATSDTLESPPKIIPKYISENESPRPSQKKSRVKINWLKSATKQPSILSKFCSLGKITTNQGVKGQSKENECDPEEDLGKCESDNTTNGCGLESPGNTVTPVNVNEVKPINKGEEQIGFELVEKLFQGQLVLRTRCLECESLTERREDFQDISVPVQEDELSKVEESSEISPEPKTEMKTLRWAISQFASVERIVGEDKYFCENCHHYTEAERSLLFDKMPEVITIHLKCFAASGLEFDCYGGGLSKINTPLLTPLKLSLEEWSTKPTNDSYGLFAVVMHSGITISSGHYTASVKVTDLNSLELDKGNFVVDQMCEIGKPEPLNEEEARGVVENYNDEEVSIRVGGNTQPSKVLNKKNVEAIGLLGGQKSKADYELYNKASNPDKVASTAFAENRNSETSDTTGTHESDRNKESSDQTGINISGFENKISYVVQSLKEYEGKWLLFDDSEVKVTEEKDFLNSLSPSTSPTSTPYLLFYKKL", "experiment": "Inhibitors of USP1/UAF1: Pilot qHTS (AID 504865);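 note: rhodamine fluorescence freed from ubiquitin-rhodamine substrate followed over time; top concentration of the series differs between compounds; nearly all actives have a fitted effect of over 35% in size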", "in_short": "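1nM USP1/UAF1 + cpd, 15 min RT; start w/ Ub-Rho 150nM final; kinetic FL 480/540 nm, 6 reads q60 s. Buffer 50mM HEPES pH 7.8, 0.5mM EDTA, 1mM TCEP, 0.01% Tween-20, 0.1 mg/ml BSA.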"}}, "note": "Records with an inconclusive call do not appear. A call without a number means that no potency is given here. Activity calls are given as the source filed them. Unless noted, calls come from the whole dose curve; as a rule, active = well fitted curve in the direction sought with a large enough effect; inconclusive = small, poorly fitted or top-dose-only effect, or another doubt; inactive = no such curve, though single readings can be large; an effect the other way counts as inactive or inconclusive.", "data": [{"smiles": "N#Cc1cccc(NC(=O)N2CC[C@@]3(CCCN(C(=O)Oc4ccccc4)C3)C2)c1", "values": [{"measurement": "Potency", "setting": "[1]", "value": "> 4 µM (inactive)"}, {"measurement": "Potency", "setting": "[2]", "value": "> 11.4 µM (inactive)"}, {"measurement": "outcome", "setting": "[3]", "value": "inactive"}, {"measurement": "Potency", "setting": "[4]", "value": "inactive"}, {"measurement": "activity change, negative = inhibition", "setting": "[5]", "value": "-14.8% (inactive)"}, {"measurement": "outcome", "setting": "[6]", "value": "inactive"}, {"measurement": "Potency", "setting": "[7]", "value": "> 46 µM (inactive)"}, {"measurement": "outcome", "setting": "[8]", "value": "inactive"}, {"measurement": "Potency", "setting": "[9]", "value": "inactive"}, {"measurement": "Potency", "setting": "[10]", "value": "inactive"}, {"measurement": "Potency", "setting": "[11]", "value": "inactive"}, {"measurement": "Potency", "setting": "[12]", "value": "inactive"}, {"measurement": "Potency", "setting": "[13]", "value": "inactive"}, {"measurement": "outcome", "setting": "[14]", "value": "inactive"}]}, {"smiles": "C[C@H](CCC(=O)O)[C@H]1CC[C@@H]2[C@H]3CC[C@H]4C[C@@H](O)CC[C@@]4(C)[C@H]3CC[C@]21C", "values": [{"measurement": "activity change, negative = inhibition", "setting": "[15]; at 25.7 µM (top of the series)", "value": "2.39% (inactive)"}, {"measurement": "max response", "setting": "[15]; measured here: cell count channel max response", "value": -11.2, "unit": "%"}, {"measurement": "max response", "setting": "[15]; measured here: lipid channel max response", "value": -8.48, "unit": "%"}]}, {"smiles": "O=C(Nc1cccc(F)c1)N1CCCC2(CCN(C(=O)Oc3ccccc3)CC2)C1", "values": [{"measurement": "Potency", "setting": "[2]", "value": "> 11.4 µM (inactive)"}, {"measurement": "outcome", "setting": "[3]", "value": "inactive"}, {"measurement": "Potency", "setting": "[4]", "value": "10 µM (active)"}, {"measurement": "outcome", "setting": "[6]", "value": "inactive"}, {"measurement": "Potency", "setting": "[7]", "value": "> 46 µM (inactive)"}, {"measurement": "outcome", "setting": "[8]", "value": "inactive"}, {"measurement": "Potency", "setting": "[11]", "value": "inactive"}, {"measurement": "outcome", "setting": "[14]", "value": "inactive"}]}, {"smiles": "Cc1nnc2ccc(-c3cccc(C(F)(F)F)c3)nn12", "values": [{"measurement": "Potency", "setting": "[4]", "value": "0.0794 µM (active)"}, {"measurement": "Potency", "setting": "[16]", "value": "> 46 µM (inactive)"}, {"measurement": "Potency", "setting": "[7]", "value": "> 46 µM (inactive)"}, {"measurement": "outcome", "setting": "[8]", "value": "inactive"}, {"measurement": "Potency", "setting": "[9]", "value": "inactive"}, {"measurement": "Potency", "setting": "[11]", "value": "inactive"}, {"measurement": "Potency", "setting": "[17]", "value": "inactive"}, {"measurement": "outcome", "setting": "[14]", "value": "inactive"}]}, {"smiles": "O=C(Oc1ccccc1)N1CCC2(CCN(Cc3ccncc3)CC2)CC1", "values": [{"measurement": "Potency", "setting": "[2]", "value": "> 11.4 µM (inactive)"}, {"measurement": "outcome", "setting": "[3]", "value": "inactive"}, {"measurement": "outcome", "setting": "[6]", "value": "inactive"}, {"measurement": "Potency", "setting": "[7]", "value": "> 46 µM (inactive)"}, {"measurement": "outcome", "setting": "[8]", "value": "inactive"}, {"measurement": "Potency", "setting": "[9]", "value": "inactive"}, {"measurement": "Potency", "setting": "[10]", "value": "3.98 µM (active)"}, {"measurement": "outcome", "setting": "[14]", "value": "inactive"}]}]}
